Experimental data from PubChem BioAssay (NCATS).
Records with an inconclusive call do not appear. A call without a number means that no potency is given here. Calls of active or inactive are those of the source. Calls follow the shape of the dose curve; as a rule, active = well fitted curve in the direction sought with a large enough effect; inconclusive = small, poorly fitted or top-dose-only effect, or another doubt; inactive = no such curve, though single readings can be large; an effect the other way counts as inactive or inconclusive.

What was measured:
[1] = qHTS of pediatric cancer cell lines to identify multiple opportunities for drug repurposing: Primary screen for LAN-5 cells (AID 1347100)
In short: (§1)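 Viability after 48 h compound treatment at 37C, 500-1,000 cells/well, read as ATP luminescence with CellTiter-Glo. Primary screens used 11-point (MIPE, 0.78 nM-46 µM) or 8-point (NPC, 0.59 nM-46 µM) final concentrations; follow-up screens used 11-point dilutions.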

[2] = qHTS of pediatric cancer cell lines to identify multiple opportunities for drug repurposing: Primary screen for BT-12 cells (AID 1347101); also: nearly all actives have a fitted effect of over 25% in size
In short: (§2)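 Cells (500-1,000/well) rested 5 h, then received compounds for 48 h; metabolically active cells were measured by CellTiter-Glo luminescence. Final concentrations spanned up to 46 µM (MIPE, 11-point) or 0.59 nM-46 µM (NPC, 8-point) in primary screens, 11-point in follow-ups.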

[3] = qHTS of pediatric cancer cell lines to identify multiple opportunities for drug repurposing: Primary screen for Rh18 cells (AID 1347102); also: nearly all actives have a fitted effect of over 65% in size
In short: as §1

[4] = qHTS of pediatric cancer cell lines to identify multiple opportunities for drug repurposing: Primary screen for RD cells (AID 1347104); also: nearly all actives have a fitted effect of over 55% in size
In short: (§3)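 Plated cells (500-1,000 per well, growth media) were allowed to settle for 5 hours, treated with compound dilutions for 48 hours, then lysed with CellTiter-Glo for 15 min at room temperature before luminescence reading.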

[5] = qHTS of pediatric cancer cell lines to identify multiple opportunities for drug repurposing: Primary screen for MG 63 (6-TG R) cells (AID 1347105); also: nearly all actives have a fitted effect of over 50% in size
In short: as §3

[6] = qHTS of pediatric cancer cell lines to identify multiple opportunities for drug repurposing: Primary screen for control Hh wild type fibroblast cells (AID 1347106); also: nearly all actives have a fitted effect of over 55% in size
In short: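 Cells (500-1,000/well) in growth media were settled 5 h at 37 degrees C, then given compounds for 48 h. Viability was read as CellTiter-Glo luminescence. Primary runs used MIPE at 11 points (0.78 nM-46 µM) and NPC at 8 points (0.59 nM-46 µM); follow-ups used 11 points.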

[7] = qHTS of pediatric cancer cell lines to identify multiple opportunities for drug repurposing: Primary screen for Rh30 cells (AID 1347107); also: nearly all actives have a fitted effect of over 75% in size
In short: as §1

[8] = qHTS of pediatric cancer cell lines to identify multiple opportunities for drug repurposing: Primary screen for Rh41 cells (AID 1347108); also: nearly all actives have a fitted effect of over 70% in size
In short: as §3

[9] = qHTS of pediatric cancer cell lines to identify multiple opportunities for drug repurposing: Primary screen for OHS-50 cells (AID 1347103); also: nearly all actives have a fitted effect of over 40% in size
In short: as §2
Potency is read from the fitted curve at half-maximal effect.

| SMILES | Potency [1] | Potency [2] | Potency [3] | Potency [4] | Potency [5] | Potency [6] | Potency [7] | Potency [8] | Potency [9] |
| --- | --- | --- | --- | --- | --- | --- | --- | --- | --- |
| CCOC(=O)[C@H](CCc1ccccc1)N[C@@H](C)C(=O)N1CCCC1C(=O)O (stereo not given in full) | inactive | inactive | inactive | inactive | inactive | inactive | inactive | inactive |  |
| CC(C)(C)c1nc(-c2cccc(NS(=O)(=O)c3c(F)cccc3F)c2F)c(-c2ccnc(N)n2)s1 | inactive | inactive | inactive |  | inactive |  |  |  | inactive |
| CN(C)CCOc1cc(-c2cn[nH]c2)ccc1NC(=O)C1COc2ccccc2O1 (stereo not given) | inactive | inactive | inactive | inactive |  | inactive | inactive |  |  |
| O=S(=O)(NCCNCC=Cc1ccc(Br)cc1)c1cccc2cnccc12 | 20.9 µM (active) | 21.7 µM (active) | 16.6 µM (active) |  |  | inactive |  |  | 7.69 µM (active) |
| COc1cc2ncn(-c3cc(OCc4ccccc4S(C)(=O)=O)c(C#N)s3)c2cc1OC | inactive | inactive | inactive |  | inactive |  |  | inactive |  |
| COc1ccc(C=CC(=O)Nc2ccccc2C(=O)O)cc1OC | inactive | inactive | inactive |  | inactive |  |  | inactive | inactive |
| CN[C@@H]1[C@@H](O)[C@@H](O[C@@H]2[C@@H](O)[C@H](O[C@H]3O[C@H](CN)[C@@H](O)[C@H](O)[C@@H]3O)[C@@H](N)C[C@@H]2NC(=O)[C@@H](O)CN)OC[C@]1(C)O | inactive | inactive | inactive |  | inactive |  | inactive | inactive | inactive |
| CNC(=O)c1cc(Oc2ccc(NC(=O)Nc3ccc(Cl)c(C(F)(F)F)c3)c(F)c2)ccn1 | 20.9 µM (active) | 12.2 µM (active) | 23.5 µM (active) | 16.6 µM (active) | 23.5 µM (active) |  |  |  |  |
| CCN(CCO)CCCOc1ccc2c(Nc3cc(CC(=O)Nc4cccc(F)c4)[nH]n3)ncnc2c1 | 0.0372 µM (active) | inactive | inactive | inactive | inactive | inactive | inactive |  |  |
| Cc1ccc2c(c1)c1c(n2CCc2ccc(C)nc2)CCN(C)C1 | inactive | inactive | inactive | inactive | inactive | inactive | inactive | inactive |  |
| CN1C(=O)C(Cc2c[nH]c3ccccc23)NC1=S (stereo not given) | inactive | inactive | inactive | inactive | inactive | inactive | inactive |  |  |
| CC[C@H]1OC(=O)[C@H](C)[C@@H](O[C@H]2C[C@@](C)(OC)[C@@H](O)[C@H](C)O2)[C@H](C)[C@@H](O[C@@H]2O[C@H](C)C[C@H](N(C)C)[C@H]2O)[C@](C)(O)C[C@H](C)C(=NOCOCCOC)[C@H](C)[C@@H](O)[C@]1(C)O | inactive | inactive | inactive | inactive | inactive | inactive | inactive | inactive |  |
| CCC[C@H](Nc1nc(-c2ccc(NC(=O)NCC)c(OC)c2)ncc1C)c1cccnc1 | 0.0105 µM (active) | 0.0109 µM (active) | inactive |  | inactive | inactive | inactive |  | 0.0137 µM (active) |
| CN1c2ccccc2C(=O)N2CCc3c([nH]c4ccccc34)C21 (stereo not given) | inactive | inactive | inactive |  |  | inactive | inactive | inactive | inactive |
| C#C[C@]1(O)CC[C@H]2[C@H]3CCc4cc(OC)ccc4[C@H]3CC[C@@]21C | inactive | inactive | inactive |  |  | inactive | inactive | inactive |  |
| CN1CC(=O)N2C(Cc3c([nH]c4ccccc34)[C@H]2c2ccc3c(c2)OCO3)C1=O (stereo not given in full) | inactive | inactive | inactive | inactive |  |  | inactive |  |  |
| O=C(c1ccc(F)c(F)c1Nc1ccc(I)cc1F)N1CC(O)([C@H]2CCCCN2)C1 | 0.935 µM (active) | 1.09 µM (active) | 16.6 µM (active) | 0.526 µM (active) |  | 16.6 µM (active) |  | 18.7 µM (active) | 1.09 µM (active) |
| CC(C)N(CCCNC(=O)Nc1ccc(C(C)(C)C)cc1)C[C@H]1O[C@@H](n2cc(Br)c3c(N)ncnc32)[C@H](O)[C@H]1O | 23.5 µM (active) | 24.3 µM (active) | 20.9 µM (active) | 29.6 µM (active) |  |  |  | 18.7 µM (active) | 24.3 µM (active) |
| Cc1cnc(-c2cc(N3CCN(C(=O)CCS(C)(=O)=O)CC3)ncc2Cl)c(C)c1 | inactive | inactive | inactive |  | inactive | inactive | inactive | inactive |  |
| O=C(O)c1nc(=O)[nH]c(=O)[nH]1 | inactive | inactive | inactive |  | inactive |  | inactive | inactive | inactive |
| CCC(C)SSc1ncc[nH]1 (stereo not given) | 14.8 µM (active) |  |  | 26.4 µM (active) |  | inactive | inactive |  | 15.3 µM (active) |
| Cc1nn(Cc2ccccc2Cl)c(C)c1CN(C)CC(O)COc1ccc(Cl)cc1 (stereo not given) | 20.9 µM (active) |  |  | 33.2 µM (active) |  | inactive |  | 18.7 µM (active) | 24.3 µM (active) |
| O=c1[nH]c(=O)n([C@H]2C[C@@H](O)[C@@H](CO)O2)cc1C(F)(F)F |  | 10.9 µM (active) | inactive |  | inactive | inactive | inactive | inactive | 17.2 µM (active) |
| C=CCc1cccc(C=NNC(=O)CN2CCN(Cc3ccccc3)CC2)c1O |  | 24.3 µM (active) |  | 16.6 µM (active) | 18.7 µM (active) | inactive |  | 18.7 µM (active) | 7.69 µM (active) |

| SMILES | Potency [1] | Potency [2] | Potency [3] | Potency [4] | Potency [5] | Potency [6] | Potency [7] | Potency [8] | Potency [9] |
| --- | --- | --- | --- | --- | --- | --- | --- | --- | --- |
| CCCCCCCCCCCCCC(=O)N[C@H](CO)[C@H](O)c1ccc([N+](=O)[O-])cc1 |  | 24.3 µM (active) | inactive |  |  | inactive | inactive | inactive |  |
| NC(=O)c1nnn(Cc2cc(Cl)c(C(=O)c3ccc(Cl)cc3)c(Cl)c2)c1N | 20.9 µM (active) |  |  |  | inactive | inactive |  |  | 21.7 µM (active) |
| NS(=O)(=O)c1cc(Cl)c(Cl)c(S(N)(=O)=O)c1 |  | inactive | inactive |  | inactive | inactive | inactive | inactive | inactive |
| CCN1CCN(c2ccc(Nc3cc(N(C)C(=O)Nc4c(Cl)c(OC)cc(OC)c4Cl)ncn3)cc2)CC1 |  | inactive |  |  | inactive |  |  | inactive |  |
| C[C@@H](N)c1ccc(C(=O)Nc2ccnc3[nH]ccc23)cc1 | 16.6 µM (active) |  |  |  | inactive | inactive | inactive |  |  |
| COc1ccc2c(c1)c(C1=C(c3c[nH]c4ccccc34)C(=O)NC1=O)cn2CCCN(C)C | 16.6 µM (active) |  |  |  | inactive | inactive |  |  |  |
| COc1cc(CNC(=O)CCCCC=CC(C)C)ccc1O |  | inactive | inactive | inactive | inactive | inactive | inactive | inactive |  |
| CC1=C(C(=O)Nc2cc3cn[nH]c3cc2F)C(c2ccc(C(F)(F)F)cc2)CC(=O)N1 (stereo not given) |  | inactive | inactive |  |  | inactive | inactive | inactive | inactive |
| CCN1CCC(n2cc(CNc3cc(Cl)c4ncc(C#N)c(Nc5ccc(F)c(Cl)c5)c4c3)nn2)CC1 |  | 24.3 µM (active) | 20.9 µM (active) | 18.7 µM (active) |  | inactive | 23.5 µM (active) | 14.8 µM (active) | 17.2 µM (active) |
| CO[C@H]1O[C@@H]2O[C@@]3(C)CC[C@@H]4[C@@H](C)CC[C@@H]([C@H]1C)[C@@]24OO3 | 20.9 µM (active) |  |  |  | inactive | inactive |  | inactive |  |
| COc1c(C)c2c(c(O)c1CC=C(C)CCC(=O)OCCN1CCOCC1)C(=O)OC2 |  | 1.93 µM (active) | inactive |  |  |  | inactive | inactive |  |
| COC(=O)Nc1ccc(-c2nc(N3CCOCC3)c3cnn(C4CCN(C(=O)OC)CC4)c3n2)cc1 |  | 0.611 µM (active) | 6.62 µM (active) |  |  | 0.0209 µM (active) | inactive | 1.32 µM (active) | 0.432 µM (active) |
| Clc1ccc(COC(Cn2ccnc2)c2ccc(Cl)cc2Cl)c(Cl)c1 (stereo not given) | 23.5 µM (active) |  |  |  |  | inactive |  |  | 19.3 µM (active) |
| COc1ccc2cc1Oc1ccc(cc1)C[C@H]1c3cc(c(OC)cc3CCN1C)Oc1c(OC)c(OC)cc3c1[C@H](C2)N(C)CC3 |  | 7.69 µM (active) | inactive |  |  |  |  |  | 17.2 µM (active) |
| Cc1cc(C(C)Nc2ccccc2)c2nc(N3CCOCC3)cc(=O)n2c1 (stereo not given) |  | inactive |  |  |  | inactive |  |  | 24.3 µM (active) |
| OC1CCC(Nc2ncc3nc(Nc4c(F)cc(F)cc4F)n([C@@H]4CCOC4)c3n2)CC1 (stereo not given in full) |  | inactive | inactive |  | inactive | inactive |  | inactive |  |
| CCOC(=O)[C@H]1O[C@H]1C(=O)N[C@@H](CC(C)C)C(=O)NCCC(C)C |  | inactive | inactive |  | inactive | inactive |  |  | inactive |
| CN(C)CCOc1ccc(-c2nc(-c3ccc4c(c3)CCC4=NO)c(-c3ccncc3)[nH]2)cc1 |  | 27.3 µM (active) | 23.5 µM (active) | 18.7 µM (active) |  |  | 18.7 µM (active) | 23.5 µM (active) |  |
| CC(O)=C(C#N)C(=O)Nc1ccc(C(F)(F)F)cc1 |  |  | inactive |  |  |  |  |  |  |
| CCCCCOC(=O)Nc1nc(=O)n([C@@H]2O[C@H](C)[C@@H](O)C2O)cc1F (stereo not given in full) |  | inactive | inactive | inactive |  | inactive | inactive |  | inactive |
| C[C@@H]1[C@H](O)[C@@H](C)C=CC=CC=CC=CC=CC=CC=C[C@H](O[C@@H]2O[C@H](C)[C@H](O)[C@H](N)[C@@H]2O)C[C@@H]2O[C@](O)(C[C@@H](O)C[C@@H](O)[C@H](O)CC[C@@H](O)C[C@@H](O)CC(=O)O[C@H]1C)C[C@H](O)[C@@H]2C(=O)O |  | inactive | inactive |  |  | inactive | 0.418 µM (active) |  |  |
| COC1CCC(C(=O)c2ccc3nc4c(cc3c2)CCCO4)CC1 (stereo not given) |  | 1.93 µM (active) | inactive | 26.4 µM (active) |  | inactive |  |  | 12.2 µM (active) |
| NC[C@H]1O[C@H](O[C@@H]2[C@@H](O)[C@@H](O[C@H]3O[C@H](CO)[C@@H](O)[C@H](N)[C@@H]3O)[C@H](N)C[C@@H]2N)[C@H](O)[C@@H](O)[C@H]1O |  | inactive | inactive | inactive | inactive | inactive | inactive | inactive | inactive |
